Hits are enriched below; roughly 2% of the tested compounds scored in any of these assays.
CCHF vOTU inh = CCHFV vOTU protease inhibition | Pep-AMC fluorescence | inhibition, % at 11.5 µM | 0.55% of 370,000 active | AID 651958; in the data active = inhibition above about 30%; also: 0% = vehicle wells with enzyme and 100% = no enzyme wells
PfHsp40 rescue = compounds rescuing yeast from Plasmodium falciparum HSP40 toxicity; S. cerevisiae expressing PfHsp40, growth rescue, ATP luminescence; growth rescue, % at 12.5 µM; 0.68% of 340,000 active; in the data active = growth rescue above about 28%, passing the limit was not always enough;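 also: yeast W303a lacking pdr1 and pdr3 grown in galactose medium; growth measured after three days at 30 °C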
Y pestis TopoI = inhibitors of Yersinia pestis topoisomerase I; Y. pestis Topo-I cleavage product accumulation, plate reader; activity, % at 10 µM; 0.064% of 360,000 active; AID 504884; in the data active = activity above about 50%, passing the limit was not always enough
PrPC surface inh = inhibitors of human cell surface prion protein PrPC. P04156. TR-FRET read-out. inhibition, % at 13.8 µM. 0.43% of 370,000 active. AID 720596; in the data active = inhibition above about 24%; also: 0% = median of the test wells and 100% = reference compound wells
BJeLR lethal = BJeLR cell viability loss. 0.17% of 300,000 active. AID 1554. BJeLR (HRASV12) viability, CellTiter-Glo ATP luminescence, 48 h. inhibition, % (no concentration beside the values); in the data active = inhibition above about 50%
PrP UTR inh = inhibition of PrP 5' UTR reporter expression | inhibition, % (test concentration not listed) | AID 488862 | cell-based PrP 5' UTR mRNA reporter, plate reader | 0.35% of 340,000 active; in the data active = inhibition above about 52%; also: 0 = median of the neutral control wells
* marks the source's active call; other numbers are inactive results; nt = not tested or not shown; + = active, no number.

SMILES	CCHF vOTU inh	PfHsp40 rescue	Y pestis TopoI	PrPC surface inh	BJeLR lethal	PrP UTR inh
CC(=O)c1ccc2c(c1)C1C=CCC1C(C(=O)O)N2 (stereo not drawn)	50*	10	-13	1	nt	-10
CCC(=O)NNC(=S)NC(=O)c1ccc(C)cc1	-11	69*	4	-4	3	-46
O=C(CSc1nccn(-c2cccc(F)c2)c1=O)Nc1ccc(Cl)cc1F	-8	173*	11	10	7	-11
CCN(C(=O)c1cnc2scc(C)n2c1=O)c1ccccc1C	-3	40*	-1	1	-5	-1
N#CCS(=O)(=O)c1cccc[n+]1[O-]	-5	nt	nt	5	nt	nt
COC(=O)c1sccc1NC(=O)C1CCCCC1C(=O)O (stereo not drawn)	-1	-1	-8	37*	3	-43
Cc1cc(NC(=O)c2cc(-c3cccs3)nc3ccccc23)no1	-60	-1	3	-7	4	-11
Cc1ccc(-n2sc3ccccc3c2=O)cc1	11	80*	4	2	1	-45
COC(=O)COc1ccc(C)cc1-n1nc2ccccc2n1	5	44*	4	15	-4	-13
C=CCN(c1ccccc1)S(=O)(=O)c1cccc(C(=O)NNC(=O)c2ccccc2O)c1	7	92*	-2	7	-4	-23
COc1ccc(N2C(=O)c3n[nH]c(C(C)C)c3C2c2ccc(C)cc2)cc1 (stereo not drawn)	3	nt	nt	-2	nt	nt
NC(=O)c1c(NC(=O)c2ccc([N+](=O)[O-])o2)sc2c1CCCC2	-6	0	-4	-2	-8	17
COC(=O)Nc1ccc(S(=O)(=O)NNC(=O)c2c(O)c3ccccc3[nH]c2=O)cc1	-9	52*	2	3	-10	-45
CSc1ccc(S(=O)(=O)NC2CC3CCC2C3)cc1 (stereo not drawn)	-4	78*	11	12	-9	-14
C=CCC[C@H](Cc1ccc(F)cc1)C(=O)OC[C@@H](Cc1c[nH]c2ccccc12)NC(=O)[C@@H](CC=C)CC(=O)NCCO	20	57*	-2	1	nt	1
CN(C)S(=O)(=O)c1cccc(NC(=S)NC(=O)c2ccco2)c1	-3	-3	0	4	nt	-36
COc1cccc(/C=C2\CC3(OC(=O)c4ccccc4)CCCN2C3)c1 (stereo not drawn)	7	nt	nt	3	nt	nt
CCN(CC)c1ccc(/C=N/NC(=O)c2cccc(S(=O)(=O)N3CCOCC3)c2)c(O)c1	8	231*	4	4	54*	30
CN(C)Cc1c(C(C)(C)O)[nH]c2ccc(C(F)(F)F)cc12	10	-1	-4	-6	nt	-23
COC(=O)C1(O)CC(C(C)C)=NN1C(=O)c1ccccc1 (stereo not drawn)	-13	45*	-1	2	3	-27
CC(=O)c1cccc(NC(=O)/C=C/c2ccc([N+](=O)[O-])s2)c1	5	0	-28	-3	63*	-44
CN(C)CCOc1ccc(-c2c(-c3ccsc3)sc3ccccc23)cc1	5	91*	-12	-4	nt	-8
COc1cccc(C2NC(=S)N(Cc3ccc(Br)cc3)C(C)=C2C(C)=O)c1 (stereo not drawn)	2	nt	nt	10	nt	nt
CCc1ccc(C(C)NC(=S)NCc2ccc(F)cc2)cc1 (stereo not drawn)	4	227*	13	-3	4	10
CCCCN1C(C)=CC(=C2C(=O)c3ccccc3C2=O)C=C1C	4	0	17	-11	5	9
SMILES	CCHF vOTU inh	PfHsp40 rescue	Y pestis TopoI	PrPC surface inh	BJeLR lethal	PrP UTR inh
CCCCCCSc1ccc([C@H]2N[C@@](CC(C)C)(C(=O)OC)[C@H]3C(=O)N(C)C(=O)[C@@H]23)cc1	18	47*	29	2	9	-13
CCOc1ccc(-n2c(SCC(=O)c3ccc4ccccc4c3)nnc2-c2cccc(Cl)c2)cc1	27	nt	nt	13	nt	nt
COc1ccc(C(C(=O)NC2CCCCC2)N(C(=O)CCl)c2ccc(OC)cc2)cc1 (stereo not drawn)	nt	0	-2	nt	118*	-22
CN=C1S/C(=C/c2cc(C)n(Cc3ccccc3)c2C)C(=O)N1C	nt	nt	nt	11	nt	nt
Cc1cc(NS(=O)(=O)c2ccc(NC(=O)Cc3ccc(Cl)c(F)c3)cc2)no1	1	nt	nt	-2	nt	nt
CC(=O)NC(CC(=O)NNC(=O)c1cc2ccccc2cc1O)c1ccccc1 (stereo not drawn)	18	78*	4	-10	-1	-10
C[C@H]1[C@@H](N)CC[C@@]23CCCN2C(=O)CCC[C@@H]13	nt	nt	nt	-10	nt	nt
CCn1c(CNC(=O)C2CCCCC2)cc2ccccc21	0	-1	-1	9	-5	-25
Cc1ccc(O)c(N=Cc2cc(Cc3ccccc3)cc([N+](=O)[O-])c2O)c1	23	124*	-12	-3	-1	-26
Cc1nnc(NC(=O)CN2CC(C)OC(C)C2)s1 (stereo not drawn)	14	28*	3	-3	8	-64
CC[C@]1(c2ccc(C)cc2)C(=O)N(C(=O)OC(C)C)N1C(=O)OC(C)C	6	nt	nt	0	nt	nt
FC(F)(F)c1ccc(CN2CCN(Cc3ccco3)CC2)cc1	-16	50*	-4	-2	3	-10
COc1ccc(C2=Nn3c(nnc3-c3ccccc3F)SC2)cc1OC1CCCC1	20	13	6	16	nt	-17
COC(=O)[C@]12C[C@H](CC(=O)NCc3cccc4ccccc34)C(=O)N(Cc3ccc(Cl)cc3Cl)C1=C[C@H](C1CCCC1)O[C@@H]2C	17	nt	nt	-5	nt	nt
O=C(c1ccccc1OCc1ccccc1)N(Cc1ccccn1)CC1CCCO1 (stereo not drawn)	-4	nt	nt	3	nt	nt
CSCCC(NC(N)=O)C(=O)NCc1ccc(Cl)cc1 (stereo not drawn)	-2	80*	9	2	10	-23
Cc1ccc2c(C)c3ccc4ccccc4c3c[n+]2c1	-111	368*	-33	-34	nt	-19
Cc1ccc(-c2cc(C(=O)NN=Cc3cccc4ccccc34)[nH]n2)cc1C	14	nt	nt	7	nt	nt
NC(N)=N/N=C/c1ccc(N(c2ccccc2)c2ccccc2)cc1	-54	105*	-43	-1	7	-15
CC1CN(C(=O)CCc2ccccc2)C(C)CN1C(=O)CCc1ccccc1 (stereo not drawn)	1	45*	15	1	-1	-28
Cc1cc(C(=O)COC(=O)Cc2n[nH]c(=O)c3ccccc23)c(C)n1-c1cccc(C(F)(F)F)c1	28	96*	67*	2	-1	-9
COc1ccc(C(C(=O)NC2CCCCC2)N(C(=O)CCl)c2ccc(C)cc2)cc1 (stereo not drawn)	1	-1	6	6	135*	-1
CC(=O)n1cc(N(C(=O)CCl)c2ccccc2)c2ccccc21	9	8	-5	-8	100*	1
O=C(O)C1=CC[C@@H](c2ccc(Cl)cc2)N(S(=O)(=O)c2ccc(Cl)cc2)[C@H]1c1ccccc1	11	9	6	-1	nt	-16
C=CC(=O)Nc1cccc(Nc2nc(N[C@H]3CC[C@H](N(C)C)CC3)nc3c2ncn3C(C)C)c1	nt	-1	-15	nt	nt	71*
O=C(OCC(=O)C12CC3CC(CC(C3)C1)C2)c1ccc(O)cc1	7	425*	6	-5	nt	-40
Cc1ccc(C(=O)C2CCN(CC(=O)NC(C)C)CC2)cc1	3	nt	nt	3	nt	nt
O=C(NCc1ccccc1)[C@H]1CCCN1C(=O)[C@H]1CCCN1C(=O)c1ccc(F)c(F)c1	-8	nt	nt	-3	nt	nt
Cc1ccc(NC(=O)Cn2cc(C(=O)C3CC3)c3ccccc32)c(C)c1	5	0	76*	1	-10	-3

Screening data as filed in PubChem.
